These results are taken from publication PMC7862700, “An all-to-all approach to the identification of sequence-specific readers for epigenetic DNA modifications on cytosine”.

Test in all cases: DAPPL (digital affinity profiling via proximity ligation, sequencing); 10 mM Tris-HCl pH 7.5, 50 mM NaCl, 1 mM DTT, 4% glycerol, room temperature, 30 min; GST-TFs on glutathione beads, 16-mer random dsDNA library, 0.1% formaldehyde crosslink after washing; high values mean tight binding
What all share (conditions): protein: recombinant; tags: N-terminal GST; dsDNA, one strand shown

Test [1] concerns the target T1, FLI1 (Homo sapiens, UniProt Q01543 1-452).
T1 sequence: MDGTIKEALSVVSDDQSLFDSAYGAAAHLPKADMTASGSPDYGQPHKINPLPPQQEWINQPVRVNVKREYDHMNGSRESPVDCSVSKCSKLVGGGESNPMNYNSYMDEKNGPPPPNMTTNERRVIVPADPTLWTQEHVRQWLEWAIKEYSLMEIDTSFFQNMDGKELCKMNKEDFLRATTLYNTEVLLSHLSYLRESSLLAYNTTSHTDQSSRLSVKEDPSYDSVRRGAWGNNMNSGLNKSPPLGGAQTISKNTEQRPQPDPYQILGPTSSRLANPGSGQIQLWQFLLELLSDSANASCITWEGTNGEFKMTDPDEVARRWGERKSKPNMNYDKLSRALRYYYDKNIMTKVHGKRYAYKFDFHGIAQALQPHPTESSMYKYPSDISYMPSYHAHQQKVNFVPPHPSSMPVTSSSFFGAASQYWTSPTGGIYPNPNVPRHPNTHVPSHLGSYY
The procedure, abridged: (§1)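 A tag-only sample was pooled with DNA-barcoded human transcription factors that had been expressed in yeast as GST fusions and captured on glutathione beads. The pools were incubated for 30 min at room temperature with 200 nmole of a random double-stranded 16-mer DNA library in Tris/NaCl/DTT/glycerol buffer, then washed, crosslinked with 0.1% formaldehyde, proximity-ligated (BsaI/T4 ligase, 1 h, 37 °C), PCR-amplified and sequenced on an Illumina NextSeq500. Binding signal is each hexamer's read frequency for a factor divided by its frequency for the tag-only sample.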

Test [2] has as its target T2, ELK1 (Homo sapiens, UniProt P19419 1-428).
T2 sequence: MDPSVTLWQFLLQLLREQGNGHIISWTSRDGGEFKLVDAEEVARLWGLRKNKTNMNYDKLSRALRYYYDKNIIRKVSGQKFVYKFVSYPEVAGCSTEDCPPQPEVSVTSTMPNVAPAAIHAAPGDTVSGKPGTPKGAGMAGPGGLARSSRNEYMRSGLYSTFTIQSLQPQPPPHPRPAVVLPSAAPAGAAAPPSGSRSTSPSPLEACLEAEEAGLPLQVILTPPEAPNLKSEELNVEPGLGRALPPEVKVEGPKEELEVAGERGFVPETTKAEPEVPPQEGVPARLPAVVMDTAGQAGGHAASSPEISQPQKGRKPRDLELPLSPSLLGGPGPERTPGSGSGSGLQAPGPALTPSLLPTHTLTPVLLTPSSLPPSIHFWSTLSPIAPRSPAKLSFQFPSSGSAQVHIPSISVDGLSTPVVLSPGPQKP
The procedure, abridged: as §1

Test [3] addresses T3, ERG (Homo sapiens, UniProt P11308 1-479).
T3 sequence: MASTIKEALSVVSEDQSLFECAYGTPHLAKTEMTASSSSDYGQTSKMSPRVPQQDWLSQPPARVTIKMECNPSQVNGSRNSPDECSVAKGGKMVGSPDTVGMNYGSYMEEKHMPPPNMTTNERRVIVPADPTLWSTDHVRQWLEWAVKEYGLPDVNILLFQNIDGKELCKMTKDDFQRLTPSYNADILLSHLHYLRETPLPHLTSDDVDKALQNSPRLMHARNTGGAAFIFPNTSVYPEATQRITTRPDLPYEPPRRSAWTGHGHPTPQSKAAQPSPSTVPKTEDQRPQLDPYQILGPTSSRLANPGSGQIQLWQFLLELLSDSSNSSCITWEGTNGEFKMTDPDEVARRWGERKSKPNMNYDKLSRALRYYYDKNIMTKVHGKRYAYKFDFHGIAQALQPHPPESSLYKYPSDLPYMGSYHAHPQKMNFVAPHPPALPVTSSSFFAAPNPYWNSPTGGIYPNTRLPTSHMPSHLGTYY
The procedure, abridged: as §1

The target of test [4] is ELF1 (Homo sapiens, UniProt P32519 1-619). A digest of the protocol:
as §1

For test [5], the target named is T4, EHF (Homo sapiens, UniProt Q9NZC4 1-300).
T4 sequence: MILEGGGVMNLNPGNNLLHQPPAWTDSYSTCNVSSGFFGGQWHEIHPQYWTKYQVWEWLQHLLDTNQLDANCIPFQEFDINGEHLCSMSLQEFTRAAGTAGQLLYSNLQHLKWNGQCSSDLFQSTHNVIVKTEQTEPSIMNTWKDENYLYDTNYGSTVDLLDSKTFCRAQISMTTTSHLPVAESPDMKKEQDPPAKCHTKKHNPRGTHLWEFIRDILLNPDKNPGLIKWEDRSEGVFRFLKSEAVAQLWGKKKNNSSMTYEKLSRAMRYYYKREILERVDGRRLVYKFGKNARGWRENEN
The procedure, abridged:
as §1

The target in test [6] is SPIB (Homo sapiens, UniProt Q01892 1-262). The procedure, abridged: as §1
SPIB, sequence (Q01892 whole entry): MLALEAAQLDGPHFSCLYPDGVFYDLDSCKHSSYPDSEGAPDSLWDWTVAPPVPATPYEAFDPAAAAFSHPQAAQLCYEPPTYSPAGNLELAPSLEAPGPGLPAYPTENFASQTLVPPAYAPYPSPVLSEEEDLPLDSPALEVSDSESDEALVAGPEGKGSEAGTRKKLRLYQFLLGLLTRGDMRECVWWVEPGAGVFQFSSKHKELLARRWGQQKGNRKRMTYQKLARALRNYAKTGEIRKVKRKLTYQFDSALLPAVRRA
Test [7] concerns the target T5, FEV (Homo sapiens, UniProt Q99581 1-238).
T5 sequence: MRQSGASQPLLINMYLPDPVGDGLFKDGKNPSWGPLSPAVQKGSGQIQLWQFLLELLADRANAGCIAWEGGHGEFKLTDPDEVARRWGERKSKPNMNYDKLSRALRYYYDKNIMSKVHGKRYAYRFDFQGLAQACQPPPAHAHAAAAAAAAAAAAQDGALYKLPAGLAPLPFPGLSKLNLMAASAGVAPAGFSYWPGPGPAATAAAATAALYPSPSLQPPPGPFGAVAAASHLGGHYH
The procedure, abridged: as §1

Test [8] addresses ETV5 (Homo sapiens, UniProt P41161 1-510). The procedure, abridged: as §1
The target of test [9] is T6, SPIC (Homo sapiens, UniProt Q8N5J4 1-248).
T6 sequence: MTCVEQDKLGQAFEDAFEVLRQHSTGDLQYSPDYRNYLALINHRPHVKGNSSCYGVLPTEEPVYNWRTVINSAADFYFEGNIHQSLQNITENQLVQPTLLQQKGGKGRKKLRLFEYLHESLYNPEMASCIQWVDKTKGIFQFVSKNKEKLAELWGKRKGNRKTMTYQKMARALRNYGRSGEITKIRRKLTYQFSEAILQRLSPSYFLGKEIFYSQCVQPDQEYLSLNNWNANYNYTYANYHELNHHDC
The procedure, abridged: as §1

The target of test [10] is ELF4 (Homo sapiens, UniProt Q99607 1-663). A digest of the protocol:
as §1

In test [11] the target is ETV1 (Homo sapiens, UniProt P50549 1-477). The procedure, abridged:
as §1

In test [12] the target is T7, ETS2 (Homo sapiens, UniProt P15036 1-469).
T7 sequence: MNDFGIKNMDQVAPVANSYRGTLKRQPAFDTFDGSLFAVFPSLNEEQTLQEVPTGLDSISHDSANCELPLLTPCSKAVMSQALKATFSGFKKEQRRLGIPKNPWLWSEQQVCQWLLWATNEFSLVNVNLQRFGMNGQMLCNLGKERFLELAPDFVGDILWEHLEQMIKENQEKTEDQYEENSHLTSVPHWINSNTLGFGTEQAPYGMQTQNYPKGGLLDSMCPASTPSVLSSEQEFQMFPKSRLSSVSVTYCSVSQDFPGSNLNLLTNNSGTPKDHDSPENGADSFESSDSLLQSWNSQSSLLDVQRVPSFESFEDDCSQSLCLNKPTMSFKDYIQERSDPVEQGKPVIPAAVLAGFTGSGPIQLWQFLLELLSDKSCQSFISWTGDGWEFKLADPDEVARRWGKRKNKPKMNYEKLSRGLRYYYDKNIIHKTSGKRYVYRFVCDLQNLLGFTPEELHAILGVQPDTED
A digest of the protocol: as §1

Test [13] concerns the target T8, SPDEF (Homo sapiens, UniProt O95238 1-335).
T8 sequence: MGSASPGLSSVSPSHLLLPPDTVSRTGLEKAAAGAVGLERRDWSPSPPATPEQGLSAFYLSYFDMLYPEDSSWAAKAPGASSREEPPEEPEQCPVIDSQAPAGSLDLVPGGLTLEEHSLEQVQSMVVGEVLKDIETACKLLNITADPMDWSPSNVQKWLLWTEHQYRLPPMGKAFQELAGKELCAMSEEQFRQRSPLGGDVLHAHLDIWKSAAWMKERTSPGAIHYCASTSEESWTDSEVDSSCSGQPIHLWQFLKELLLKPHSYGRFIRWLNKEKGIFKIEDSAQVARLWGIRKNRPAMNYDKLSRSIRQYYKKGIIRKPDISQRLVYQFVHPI
A digest of the protocol:
as §1

The target of test [14] is T9, ELF5 (Homo sapiens, UniProt Q9UKW6-2 1-255).
T9 sequence: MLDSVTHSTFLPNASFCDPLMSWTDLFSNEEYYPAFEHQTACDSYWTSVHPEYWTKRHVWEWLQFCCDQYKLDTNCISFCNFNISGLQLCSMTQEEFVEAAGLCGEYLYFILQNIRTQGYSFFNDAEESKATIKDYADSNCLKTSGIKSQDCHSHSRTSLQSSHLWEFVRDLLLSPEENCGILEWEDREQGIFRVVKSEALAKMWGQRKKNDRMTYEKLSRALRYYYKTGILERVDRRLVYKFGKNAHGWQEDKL
A digest of the protocol: as §1

For test [15], the target named is T10, ETV3 (Homo sapiens, UniProt P41162-2 1-143).
T10 sequence: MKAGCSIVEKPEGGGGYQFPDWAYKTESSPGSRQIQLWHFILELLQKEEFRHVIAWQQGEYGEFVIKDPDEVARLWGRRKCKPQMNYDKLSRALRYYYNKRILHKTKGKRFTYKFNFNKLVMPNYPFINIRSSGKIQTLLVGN
A digest of the protocol:
as §1

Test [16] has as its target ETV6 (Homo sapiens, UniProt P41212 1-452). A digest of the protocol: as §1

ETV6, sequence (P41212 whole entry): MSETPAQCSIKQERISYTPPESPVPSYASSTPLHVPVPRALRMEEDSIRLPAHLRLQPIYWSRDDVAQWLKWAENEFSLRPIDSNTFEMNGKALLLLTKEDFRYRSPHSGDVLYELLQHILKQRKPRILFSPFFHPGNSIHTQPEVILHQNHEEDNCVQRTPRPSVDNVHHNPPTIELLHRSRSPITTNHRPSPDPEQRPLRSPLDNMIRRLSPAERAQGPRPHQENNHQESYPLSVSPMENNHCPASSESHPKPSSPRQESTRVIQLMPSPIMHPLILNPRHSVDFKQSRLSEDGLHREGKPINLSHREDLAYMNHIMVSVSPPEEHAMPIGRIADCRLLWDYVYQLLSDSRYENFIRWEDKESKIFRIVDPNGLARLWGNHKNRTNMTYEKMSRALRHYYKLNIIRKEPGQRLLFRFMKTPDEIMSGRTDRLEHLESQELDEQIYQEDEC
ELF4, sequence (Q99607 whole entry): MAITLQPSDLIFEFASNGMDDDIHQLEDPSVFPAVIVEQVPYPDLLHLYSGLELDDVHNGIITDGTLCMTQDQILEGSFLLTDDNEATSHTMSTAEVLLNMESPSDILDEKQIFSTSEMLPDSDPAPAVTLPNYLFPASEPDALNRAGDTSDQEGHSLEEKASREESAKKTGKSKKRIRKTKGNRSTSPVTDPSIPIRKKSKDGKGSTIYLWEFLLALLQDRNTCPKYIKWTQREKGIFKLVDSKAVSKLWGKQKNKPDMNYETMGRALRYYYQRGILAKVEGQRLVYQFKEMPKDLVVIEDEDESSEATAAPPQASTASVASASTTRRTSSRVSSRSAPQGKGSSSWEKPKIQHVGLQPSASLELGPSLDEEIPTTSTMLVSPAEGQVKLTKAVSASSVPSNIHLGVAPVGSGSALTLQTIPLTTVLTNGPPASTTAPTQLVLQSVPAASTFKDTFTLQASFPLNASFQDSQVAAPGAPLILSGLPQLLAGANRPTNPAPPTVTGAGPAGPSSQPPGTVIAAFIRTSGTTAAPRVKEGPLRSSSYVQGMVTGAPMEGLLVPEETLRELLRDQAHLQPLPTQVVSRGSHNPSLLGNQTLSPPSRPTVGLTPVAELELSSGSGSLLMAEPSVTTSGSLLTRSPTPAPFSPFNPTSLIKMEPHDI
ETV5, sequence (P41161 whole entry): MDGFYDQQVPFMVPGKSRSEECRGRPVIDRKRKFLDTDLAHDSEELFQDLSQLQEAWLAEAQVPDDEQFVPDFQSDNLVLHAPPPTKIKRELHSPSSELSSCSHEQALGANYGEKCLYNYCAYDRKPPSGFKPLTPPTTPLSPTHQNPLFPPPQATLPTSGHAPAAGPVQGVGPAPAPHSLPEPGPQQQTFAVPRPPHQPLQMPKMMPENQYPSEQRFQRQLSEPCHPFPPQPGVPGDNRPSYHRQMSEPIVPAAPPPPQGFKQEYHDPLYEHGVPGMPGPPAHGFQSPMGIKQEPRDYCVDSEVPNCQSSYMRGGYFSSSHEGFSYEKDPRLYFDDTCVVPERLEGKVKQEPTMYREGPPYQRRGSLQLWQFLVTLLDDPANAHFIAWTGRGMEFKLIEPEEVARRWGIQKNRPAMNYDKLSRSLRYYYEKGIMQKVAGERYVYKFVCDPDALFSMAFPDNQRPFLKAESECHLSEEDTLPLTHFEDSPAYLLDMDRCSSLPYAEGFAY
ELF1, sequence (P32519 whole entry): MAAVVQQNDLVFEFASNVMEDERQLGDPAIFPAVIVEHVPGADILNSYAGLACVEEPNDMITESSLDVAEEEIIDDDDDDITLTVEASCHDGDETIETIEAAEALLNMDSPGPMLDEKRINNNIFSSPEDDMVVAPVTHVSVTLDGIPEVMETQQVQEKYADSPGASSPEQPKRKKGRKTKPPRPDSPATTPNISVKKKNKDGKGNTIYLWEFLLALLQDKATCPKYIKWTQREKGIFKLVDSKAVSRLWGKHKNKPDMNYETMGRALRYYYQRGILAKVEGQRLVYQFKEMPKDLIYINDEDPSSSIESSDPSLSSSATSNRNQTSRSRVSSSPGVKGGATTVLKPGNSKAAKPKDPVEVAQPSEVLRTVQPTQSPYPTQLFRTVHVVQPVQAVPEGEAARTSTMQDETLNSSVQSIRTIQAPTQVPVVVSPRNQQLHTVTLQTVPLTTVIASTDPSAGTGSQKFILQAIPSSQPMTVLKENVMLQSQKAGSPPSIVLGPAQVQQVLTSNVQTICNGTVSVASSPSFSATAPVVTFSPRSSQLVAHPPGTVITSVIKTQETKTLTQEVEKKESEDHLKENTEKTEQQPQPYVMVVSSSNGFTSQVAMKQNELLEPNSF
ETV1, sequence (P50549 whole entry): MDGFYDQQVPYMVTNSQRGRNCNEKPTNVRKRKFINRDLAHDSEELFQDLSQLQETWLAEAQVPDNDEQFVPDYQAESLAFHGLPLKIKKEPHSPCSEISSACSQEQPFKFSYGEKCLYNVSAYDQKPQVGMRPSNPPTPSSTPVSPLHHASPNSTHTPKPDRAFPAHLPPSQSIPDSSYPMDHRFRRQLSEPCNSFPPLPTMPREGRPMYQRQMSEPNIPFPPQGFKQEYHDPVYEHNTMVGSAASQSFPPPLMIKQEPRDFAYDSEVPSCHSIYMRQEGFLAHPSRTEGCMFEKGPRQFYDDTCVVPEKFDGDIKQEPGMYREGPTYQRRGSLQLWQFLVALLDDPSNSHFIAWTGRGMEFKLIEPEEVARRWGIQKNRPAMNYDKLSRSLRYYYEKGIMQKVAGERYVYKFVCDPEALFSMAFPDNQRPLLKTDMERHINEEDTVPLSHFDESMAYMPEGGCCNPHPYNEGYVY

Consider TGCCGG, for which the binding signal in test [1] is 1.11 fold enrichment (6-mer frequency, TF over GST control); in test [2] it was 1.09 fold enrichment (6-mer frequency, TF over GST control); in test [3] it was 1.13 fold enrichment (6-mer frequency, TF over GST control); in test [4] it was 1.02 fold enrichment (6-mer frequency, TF over GST control); in test [5] it was 1.03 fold enrichment (6-mer frequency, TF over GST control); in test [6], 1.02 fold enrichment (6-mer frequency, TF over GST control). Also, the binding signal is 1.26 fold enrichment (6-mer frequency, TF over GST control) in test [7]; 1.04 fold enrichment (6-mer frequency, TF over GST control) in [8]; 1.09 fold enrichment (6-mer frequency, TF over GST control) in [9]; 1.04 fold enrichment (6-mer frequency, TF over GST control) in test [10]; 1.11 fold enrichment (6-mer frequency, TF over GST control) in test [11]; 1 fold enrichment (6-mer frequency, TF over GST control) in test [12]. Also, the binding signal was 1.21 fold enrichment (6-mer frequency, TF over GST control) in [13]; 1.09 fold enrichment (6-mer frequency, TF over GST control) in test [14]; 1.21 fold enrichment (6-mer frequency, TF over GST control) in test [15]; 1.13 fold enrichment (6-mer frequency, TF over GST control) in [16].
